“And” between values parts separate entries of the source, which are not always exact repeats. Equal values may be shown once. Screen size: about 4,400 compounds; about 390 (8.9%) showed an effect of 50% or more. The entries come from a sample that favours strong results as a whole.
Tested on: Trypanosoma brucei
Assay: DNDI: Inhibition of Human African Trypanosomiasis, SBRI 427, in vitro at 2 ug.mL-1
Type: functional

Row | SMILES | % inhibition
1 | Cc1ccc(Oc2nc(C)ccc2/C(=N/O)NCc2ccccc2C)c(C)c1 | 43%
2 | Fc1ccc(-c2nc(CNCc3ccncc3)co2)cc1 | -3%
3 | COc1cc(-c2nc(CN3CCN(c4cc(C)nc5ccccc45)CC3)co2)cc(OC)c1OC | 10%
4 | O/N=C(/c1ccnc(Oc2cccc(F)c2)c1)N1CCC=N1 | 4%
5 | COc1cccc(CN/C(=N\O)c2ccnc(Oc3cccc4cccnc34)c2)c1 | 35%
6 | Cc1ccccc1CN/C(=N\O)c1cccnc1Oc1ccc(C(C)C)cc1 | 99%
7 | CCCCN(CCC#N)Cc1coc(-c2ccccc2OCC)n1 | -9%
8 | Cc1ccc(/C(=N/O)n2nc(C)cc2C)c(Oc2ccc3ccccc3c2)n1 | 6%
9 | O/N=C(\NCc1ccccc1F)c1ccnc(Oc2ccc(F)c(Cl)c2)c1 | 44%
10 | CCc1ccc(Oc2ccc(/C(=N/O)NC3CCCC3)cn2)cc1 | 78%
11 | Cc1ccccc1CN/C(=N\O)c1ccnc(Oc2ccc(F)c(Cl)c2)c1 | 14%
12 | COc1ccccc1CN/C(=N\O)c1ccc(C)nc1Oc1ccc(Cl)cc1 | 3%
13 | COCCN(/C(=N\O)c1cccnc1Oc1ccccc1F)C(C)C | 5%
14 | COc1ccc(Oc2ncccc2/C(=N/O)N(C)Cc2ccco2)cc1 | -11%
15 | COc1ccc(Oc2nc(C)ccc2/C(=N/O)N(C)c2ccccc2)cc1 | -6%
16 | O/N=C(/c1cccnc1Oc1ccccc1OCc1ccccc1)N1CCOCC1 | -16%
17 | Cc1cccc(Oc2ccc(/C(=N/O)NC3CCc4ccccc43)cn2)c1 (centres undefined) | 10%
18 | Cc1ccc(Oc2ncccc2/C(=N/O)N2CC=CCC2)c2c1CCC2 | 14%
19 | CCC(C)(C)N/C(=N\O)c1ccc(Oc2ccc(F)cc2)nc1 | 27%
20 | COCCN(/C(=N\O)c1ccc(C)nc1OCc1ccccc1F)C(C)C | 18%
21 | CCOc1ccccc1-c1nc(Cn2nc(N)cc2C)co1 | 5%
22 | CCN(Cc1ccccc1)Cc1coc(-c2cccc(F)c2)n1 | 14%

Row | SMILES | % inhibition
23 | c1ccc(Oc2ccc(NCc3coc(-c4cccc5ccccc45)n3)cc2)cc1 | 1%
24 | CCC(CC)N/C(=N\O)c1ccc(Oc2cc(C)cc(C)c2)nc1 | 94%
25 | CCCN(CC1CC1)/C(=N\O)c1ccc(C)nc1Oc1cccc2cnccc12 | 23%
26 | COc1ccc(-c2nc(CN3CCN(C)CC3)co2)cc1 | 4%
27 | Cc1cc(C)cc(Oc2nc(C)ccc2/C(=N/O)NCCN2CCOCC2)c1 | 15%
28 | Fc1ccc(-c2nc(CN3CCN(c4ccc(F)cc4)CC3)co2)cc1 | 52%
29 | Cc1ccc(/C(=N/O)NCc2cc(F)cc(F)c2)c(Oc2cccc(F)c2)n1 | 28%
30 | COc1cc(CN(C)Cc2coc(-c3cccc4ccccc34)n2)cc(OC)c1OC | -3%
31 | Cc1ccc(/C(=N/O)NC2CCC(C)CC2)c(Oc2c(F)c(F)cc(F)c2F)n1 (centres undefined) | 22%
32 | CN(/C(=N\O)c1cccnc1OCc1cccc(F)c1)C1CCCCC1 | -3%
33 | C[C@@H]1C(NCc2coc(-c3ccccc3Br)n2)C[C@H]2C[C@@H]1C2(C)C (some centres undefined) | 100%
34 | CCOc1cccc(-c2nc(Cn3cnc(-c4ccccc4)c3)co2)c1 | 11%
35 | COCCN(Cc1coc(-c2ccccc2C)n1)C(C)C | -31%
36 | Cc1ccc(-c2nc(Cn3cc(C)nc3C)co2)cc1 | 18%
37 | CCC(CC)N/C(=N\O)c1cccnc1Oc1ccccc1F | 96%
38 | CCOc1ccccc1-c1nc(Cn2ccnc2CC)co1 | -1%
39 | CCCN(CC1CC1)/C(=N\O)c1ccc(C)nc1Oc1ccc(OC)cc1 | 30%
40 | CCOc1ccc(-c2nc(CNC(CC)c3ccccc3)co2)cc1 (centres undefined) | 1% and -14%
41 | CC(C)c1ccc(N/C(=N\O)c2ccc(Oc3cccc4ccccc34)nc2)cc1 | 16%
42 | Cc1cc(Oc2ccc(/C(=N/O)N3CCN(c4ccc(F)cc4)CC3)cn2)cc(C(C)C)c1 | 3%
43 | CC1CCC(N/C(=N\O)c2ccc(Oc3ccc(-n4ccnc4)cc3)nc2)CC1 (centres undefined) | 21%
44 | Clc1ccc(-c2nc(CNCCCN3CCCC3)co2)c(Cl)c1 | 98%

Row | SMILES | % inhibition
45 | Cc1ccc(/C(=N/O)N2CCN(C)CC2)c(Oc2cc(Cl)ccc2Cl)n1 | 5%
46 | C#CCNCc1coc(-c2ccc(OC)cc2)n1 | -25%
47 | COc1ccc(CNCc2coc(-c3ccc(C(F)(F)F)cc3)n2)c(OC)c1 | 11%
48 | CCOc1ccc(-c2nc(CN3CC(C)OC(C)C3)co2)cc1 (centres undefined) | -8%
49 | CC(C)c1cccc(Oc2cc(/C(=N/O)NCc3ccncc3)ccn2)c1 | 10%
50 | CCOc1ccccc1-c1nc(CNC(C)c2ccccc2)co1 (centres undefined) | -8%
51 | COc1cccc(CN/C(=N\O)c2cccnc2OC2CCC2)c1 | -1%
52 | CC1CCCN1/C(=N\O)c1ccc(Oc2ccc3oc4ccccc4c3c2)nc1 (centres undefined) | -6%
53 | Cc1ccc(/C(=N/O)NCC2CCCCC2)c(Oc2ccc(Cl)cc2)n1 | -11%
54 | CCOc1ccccc1-c1nc(CNCCCn2ccnc2)co1 | 32%
55 | Cc1cc(C)cc(Oc2ccc(/C(=N/O)NCC(C)C)cn2)c1 | 90%
56 | COCCN/C(=N\O)c1ccnc(Oc2ccc(Cl)cc2)c1 | 55%
57 | COc1cccc(-c2nc(Cn3ccnc3C)co2)c1 | 31%
58 | Cc1cc(C)cc(Oc2ccc(/C(=N/O)n3cnc(C)c3)cn2)c1 | 1%
59 | Cc1ccc2cccc(Oc3ccc(/C(=N/O)Nc4ccc(C(C)C)cc4)cn3)c2n1 | 8%
60 | CC1CCC(C)N1/C(=N\O)c1cccnc1Oc1ccc(F)cc1Cl (centres undefined) | 24%
61 | Cc1cccc(N2CCN(Cc3coc(-c4ccccc4Cl)n3)CC2C)c1 (centres undefined) | -10%
62 | C[C@H]1C(NCc2coc(-c3cccc4ccccc34)n2)C[C@@H]2C[C@H]1C2(C)C (some centres undefined) | 85%
63 | Cc1ccc(/C(=N/O)N2C(C)CCC2C)c(OCc2ccccc2C)n1 (centres undefined) | 21%
64 | CSCCN/C(=N\O)c1ccc(C)nc1Oc1cccc(F)c1 | 12%
65 | CSc1ccc(Oc2nc(C)ccc2/C(=N/O)N(C)Cc2ccco2)cc1C | 12%
66 | Cc1ccc(/C(=N/O)N2CCCN(C)CC2)c(Oc2cc(Cl)ccc2Cl)n1 | 55%

Row | SMILES | % inhibition
67 | O/N=C(/c1cccnc1Oc1ccc(F)cc1Cl)N1CCCC1 | 13%
68 | O/N=C(/c1cccnc1Oc1ccc(F)cc1)N1Cc2ccccc2C1 | 4%
69 | COc1cccc(Oc2ccc(/C(=N/O)NC3CCC(C)CC3)cn2)c1 (centres undefined) | 89%
70 | Cc1ccc(-c2nc(CN3CCN(C(=O)C4CCCO4)CC3)co2)cc1 (centres undefined) | 21%
71 | CCOc1ccc(Oc2cc(/C(=N/O)NCc3ccc(OC)cc3)ccn2)cc1 | -4%
72 | COc1ccc(CN/C(=N\O)c2ccnc(Oc3ccc(C)c4c3CCC4)c2)cc1 | 21%
73 | CCc1ccc(Oc2ccc(/C(=N/O)NC3CC3)cn2)cc1 | 8%
74 | CN(Cc1coc(-c2ccc(C(F)(F)F)cc2)n1)c1ccccc1 | 1%
75 | CCC(NCc1coc(-c2ccccc2Br)n1)c1ccccc1 (centres undefined) | -20% and -22%
76 | Cc1ccc(/C(=N/O)NCC2CCCO2)c(Oc2ccc(F)c(Cl)c2)n1 (centres undefined) | 42%
77 | Cc1ccc(/C(=N/O)NC2CCCCC2)c(Oc2ccc(Cl)cc2)n1 | 22%
78 | O/N=C(\NCc1cccnc1)c1ccnc(Oc2cc(Cl)ccc2Cl)c1 | 17%
79 | CCC(NCc1coc(-c2cccc3ccccc23)n1)c1ccccc1 (centres undefined) | 64%
80 | COc1ccc(CNCc2coc(-c3cccs3)n2)cc1OC | -8%
81 | O/N=C(/c1ccc(Oc2ccc3ccccc3c2)nc1)N1CCCCC1 | 12%
82 | CN(Cc1coc(-c2ccc(C(F)(F)F)cc2)n1)CC1OCCO1 | -7%
83 | CC(NCc1coc(-c2ccccc2Br)n1)C1CCCCC1 (centres undefined) | -30% and -35%
84 | COc1ccc(Oc2ncccc2/C(=N/O)NCC2CC2)cc1 | 99%
85 | COc1cccc(Oc2ccc(/C(=N/O)NCC(C)C)cn2)c1 | 19%
86 | CSc1ccc(Oc2nc(C)ccc2/C(=N/O)N2CCSCC2)cc1C | 12%
87 | Cc1cc(C)cc(CN/C(=N\O)c2cccnc2Oc2ccc(Cl)cc2)c1 | 31%
88 | Cc1ccc(Oc2cc(/C(=N/O)N3CCCCC3)ccn2)c2c1CCC2 | 19%

Row | SMILES | % inhibition
89 | CCC(NCc1coc(-c2cccs2)n1)c1ccccc1 (centres undefined) | -5%
90 | CSc1ccc(Oc2nc(C)ccc2/C(=N/O)n2nc(C)cc2C)cc1C | 16%
91 | CCOc1ccccc1CN/C(=N\O)c1cccnc1Oc1ccc(Cl)cc1 | 87%
92 | O/N=C(/c1cccnc1OCc1ccccc1F)N1CCN(c2ccc(F)cc2)CC1 | -19%
93 | O/N=C(\NCc1ccccc1)c1cccnc1OCc1ccccc1F | 37%
94 | CSc1ccc(Oc2nc(C)ccc2/C(=N/O)NCC2CC2)cc1C | 14%
95 | CSc1ccc(Oc2nc(C)ccc2/C(=N/O)n2ccnc2)cc1 | -8%
96 | CCOc1ccccc1-c1nc(CNC2C[C@@H]3C[C@H]([C@H]2C)C3(C)C)co1 (some centres undefined) | 101%
97 | Fc1ccc(-c2nc(Cn3ncc4c3CCCC4)co2)cc1 | 1%
98 | CCOC(=O)C1CCCCN1Cc1coc(-c2ccccc2C)n1 (centres undefined) | 1%
99 | Cc1ccc(-c2nc(Cn3nc(N)cc3C)co2)cc1 | 99%
100 | COc1ccc(CN/C(=N\O)c2ccc(Oc3cccc4c3CCCC4)nc2)cc1 | 32%
101 | CC1(C)[C@H]2CC[C@@H](CNCc3coc(-c4ccccc4Cl)n3)[C@@H]1C2 | 35%
102 | CCOc1ccc(-c2nc(CNCc3ccccc3C(F)(F)F)co2)cc1 | 1%
103 | Cc1cccc(Oc2nc(C)ccc2/C(=N/O)NC2CCCCC2)c1 | 98%
104 | Cc1ccc(-c2nc(CNC(C)C3CCCCC3)co2)cc1 (centres undefined) | 25%
105 | O/N=C(/c1cccnc1OCc1ccccc1)N1CCSCC1 | 13%
106 | CC1CC(C)CN(/C(=N\O)c2ccnc(Oc3ccc(F)c(Cl)c3)c2)C1 (centres undefined) | 16%
107 | CCN(CC)CCN(CC)Cc1coc(-c2ccc(OC)cc2)n1 | 14%
108 | COc1ccc(CN/C(=N\O)c2cccnc2OCC(C)C)cc1 | -1%
109 | Cc1cccc(-c2nc(Cn3cc(C=O)nc3C)co2)c1 | 1%
